Calls of active or inactive are those of the source. Rule for the calls: active = hit-call score of the fitted dose curve at least 0.9, where 1 is the maximum; inactive = score below 0.9.

Common to all, as to conditions: mRNA level, 48 h; actives raise or lower the signal
Read-out in test [1]: Nuclear factor NF-kappa-B p105 subunit (Homo sapiens) (UniProt P19838)
The experiment in a line: LTEA_HepaRG_NFKB1: Life Technologies and Expression Analysis (LTEA) Assay for Nuclear Factor Kappa B Subunit 1 (NFKB1) using HepaRG (AID 2283521).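 Note: TaqMan qRT-PCR transcript normalised to ACTB GAPDH and POLR2A housekeeping genes.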 Put shortly: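 Human HepaRG cells receive eight half-log concentrations, highest 100 uM, for 48 h. NFKB1 expression is then quantified by qRT-PCR and analysed for up- or down-regulation relative to 0.5% DMSO vehicle.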

Read-out in test [2]: Protein phosphatase 2A (PPP2R4), PTPA (gene 5524)
The test is described as follows: LTEA_HepaRG_PPP2R4: Life Technologies and Expression Analysis (LTEA) Assay for Protein phosphatase 2A (PPP2R4) using HepaRG (AID 2283522). Put shortly: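 Gene-expression endpoint in HepaRG hepatic cells: 48 h treatment across eight half-log concentrations up to 100 uM in 0.5% DMSO. PPP2R4 mRNA by qRT-PCR, normalized to three endogenous control genes.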

Read-out in test [3]: Phosphatase and tensin (PTEN), PTEN (gene 5728)
The experiment in a line: LTEA_HepaRG_PTEN: Life Technologies and Expression Analysis (LTEA) Assay for Phosphatase and tensin (PTEN) using HepaRG (AID 2283523). Put shortly: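 HepaRG cells, 48 h after plating, exposed in duplicate for 48 h in serum-free induction medium to 8 half-log concentrations up to 100 uM (0.5% DMSO). PTEN mRNA by qRT-PCR, normalized to ACTB, GAPDH, POLR2A; bidirectional fit versus DMSO.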

Read-out in test [4]: solute carrier (SLC22A1), SLC22A1 (gene 6580)
The test is described as follows: LTEA_HepaRG_SLC22A1: Life Technologies and Expression Analysis (LTEA) Assay for solute carrier (SLC22A1) using HepaRG (AID 2283524). The gist of the method:
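Differentiated human HepaRG cells in serum-free induction medium, exposed 48 h in duplicate to 8-point half-log series from 100 µM top in 0.5% DMSO. SLC22A1 mRNA by TaqMan qRT-PCR normalized to ACTB, GAPDH, POLR2A; bidirectional fit versus DMSO.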

Read-out in test [5]: Pyruvate Dehydrogenase Kinase 4 (PDK4), PDK4 (gene 5166)
The experiment in a line: LTEA_HepaRG_PDK4: Life Technologies and Expression Analysis (LTEA) Assay for Pyruvate Dehydrogenase Kinase 4 (PDK4) using HepaRG (AID 2283525). Put shortly: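 HepaRG cells plated 48 h, then switched to serum-free induction medium and exposed in duplicate for 48 h to 8 half-log concentrations from 100 uM in 0.5% DMSO. PDK4 mRNA measured by qRT-PCR, normalized to ACTB, GAPDH and POLR2A; bidirectional fit versus DMSO.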

Read-out in test [6]: NAD(P)H dehydrogenase [quinone] 1 (NQO1), NQO1 (gene 1728)
The experiment in a line: LTEA_HepaRG_NQO1: Life Technologies and Expression Analysis (LTEA) Assay for NAD(P)H dehydrogenase [quinone] 1 (NQO1) using HepaRG (AID 2283526). Put shortly: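 Human HepaRG hepatic cells received chemicals for 48 h in serum-free induction medium with 0.5% DMSO, up to 100 uM. Expression was assessed by TaqMan qRT-PCR against housekeeping controls and fitted bidirectionally against DMSO.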

Read-out in test [7]: Nuclear factor erythroid 2-related factor 2 (Homo sapiens) (UniProt Q16236)
The experiment in a line: LTEA_HepaRG_NFE2L2: Life Technologies and Expression Analysis (LTEA) Assay for Nuclear factor erythroid 2-related factor 2 (NFE2L2) Transcription Factor using HepaRG (AID 2283527).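 For outcome: TaqMan qRT-PCR transcript level normalised to ACTB GAPDH and POLR2A housekeeping genes.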 Put shortly:
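Differentiated human HepaRG cells, serum-free induction medium, exposed 48 h in duplicate to eight half-log concentrations up to 100 uM in 0.5% DMSO. NFE2L2 mRNA by Fluidigm TaqMan qRT-PCR, normalised to ACTB, GAPDH, POLR2A; bidirectional change versus DMSO.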

Read-out in test [8]: succinate dehydrogenase complex iron sulfur subunit B (SDHB), SDHB (gene 6390)
The experiment in a line: LTEA_HepaRG_SDHB: Life Technologies and Expression Analysis (LTEA) Assay for succinate dehydrogenase complex iron sulfur subunit B (SDHB) using HepaRG (AID 2283528). Put shortly: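 A human HepaRG culture in serum-free induction medium received test chemicals for 48 h over an eight-point range capped at 100 uM. SDHB expression change was quantified by qRT-PCR.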

Read-out in test [9]: Signal transducer and activator of transcription 3 (Homo sapiens) (UniProt P40763)
The experiment in a line: LTEA_HepaRG_STAT3: Life Technologies and Expression Analysis (LTEA) Assay for Signal transducer and activator of transcription (STAT3) using HepaRG (AID 2283529). Put shortly: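 Differentiated HepaRG cells, serum-free induction medium, dosed 48 h in duplicate, 8 half-log concentrations from 100 uM in 0.5% DMSO. STAT3 mRNA by qRT-PCR, normalised to ACTB, GAPDH, POLR2A; bidirectional fit versus DMSO.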

Read-out in test [10]: solute carrier (SLCO1B1), SLCO1B1 (gene 10599)
The test is described as follows: LTEA_HepaRG_SLCO1B1: Life Technologies and Expression Analysis (LTEA) Assay for solute carrier (SLCO1B1) using HepaRG (AID 2283530). The gist of the method:
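Gain or loss of SLCO1B1 mRNA is fitted against the 0.5% DMSO vehicle in human HepaRG liver cells treated 48 h at up to 100 uM in half-log steps. Expression comes from qRT-PCR normalized to endogenous controls.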

Read-out in test [11]: sulfotransferase 2A1 (SULT2A1), SULT2A1 (gene 6822)
The test is described as follows: LTEA_HepaRG_SULT2A1: Life Technologies and Expression Analysis (LTEA) Assay for sulfotransferase 2A1 (SULT2A1) using HepaRG (AID 2283531). The gist of the method:
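Cells were plated and cultured 48 h, switched to serum-free induction medium, then dosed in duplicate for 48 h (8 concentrations, max 100 uM). RNA was isolated and SULT2A1 expression measured by qRT-PCR; gain or loss of signal fitted relative to DMSO.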

Read-out in test [12]: Transforming Growth Factor (TGFA), TGFA (gene 7039)
The test is described as follows: LTEA_HepaRG_TGFA: Life Technologies and Expression Analysis (LTEA) Assay for Transforming Growth Factor (TGFA) using HepaRG (AID 2283532). Put shortly: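 Differentiated HepaRG cells exposed 48 hours in serum-free induction medium, 0.5% DMSO vehicle, 8-point half-log series from 100 uM, in duplicate. TGFA mRNA by TaqMan qRT-PCR, normalised to ACTB, GAPDH, POLR2A; bidirectional fit versus DMSO.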

Read-out in test [13]: Transforming Growth Factor (TGFB1), TGFB1 (gene 7040)
The experiment in a line: LTEA_HepaRG_TGFB1: Life Technologies and Expression Analysis (LTEA) Assay for Transforming Growth Factor (TGFB1) Transporter using HepaRG (AID 2283533). Put shortly: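 Expression change of TGFB1 in human HepaRG cells is measured after a 48 h chemical exposure, up to 100 uM in 0.5% DMSO vehicle. Curves are fitted in both directions relative to the DMSO baseline.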

Read-out in test [14]: TIMP1, TIMP1 (gene 7076)
The experiment in a line: LTEA_HepaRG_TIMP1: Life Technologies and Expression Analysis (LTEA) Assay for TIMP1 using HepaRG (AID 2283534).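 Note: TaqMan qRT-PCR signal normalized to ACTB GAPDH and POLR2A housekeeping genes.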 Put shortly: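 We dosed human liver HepaRG cultures for 48 hours with up to 100 uM test chemical and measured TIMP1 expression by qRT-PCR. Activity in either direction is fitted relative to the 0.5% DMSO vehicle.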

Read-out in test [15]: Tumor necrosis factor receptor 1 (TNFRSF1A), TNFRSF1A (gene 7132)
The test is described as follows: LTEA_HepaRG_TNFRSF1A: Life Technologies and Expression Analysis (LTEA) Assay for Tumor necrosis factor receptor 1 (TNFRSF1A) using HepaRG (AID 2283535). Put shortly:
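Expression of TNFRSF1A in human HepaRG liver cells was measured by qRT-PCR 48 h after chemical dosing (maximum 100 uM). Bidirectional curve fitting used 0.5% DMSO as baseline.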

Read-out in test [16]: Thyroid Hormone Responsive (THRSP), THRSP (gene 7069)
The experiment in a line: LTEA_HepaRG_THRSP: Life Technologies and Expression Analysis (LTEA) Assay for Thyroid Hormone Responsive (THRSP) using HepaRG (AID 2283536). Put shortly: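 Differentiated HepaRG cells treated 48 h in serum-free induction medium with 8 half-log concentrations up to 100 uM (0.5% DMSO), duplicates. THRSP mRNA by TaqMan qRT-PCR normalised to ACTB, GAPDH, POLR2A; bidirectional fit versus DMSO.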

Read-out in test [17]: UDP glucuronosyltransferase (UGT1A1), UGT1A1 (gene 54658)
The experiment in a line: LTEA_HepaRG_UGT1A1: Life Technologies and Expression Analysis (LTEA) Assay for UDP glucuronosyltransferase (UGT1A1) using HepaRG (AID 2283538). Put shortly: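 Human liver HepaRG cultures receive test chemical for 48 h, up to 100 uM in 0.5% DMSO, with phenobarbital induction controls. UGT1A1 mRNA is measured by qRT-PCR and normalized to ACTB, GAPDH and POLR2A.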

Read-out in test [18]: UDP glucuronosyltransferase (UGT1A6), UGT1A6 (gene 54578)
The test is described as follows: LTEA_HepaRG_UGT1A6: Life Technologies and Expression Analysis (LTEA) Assay for UDP glucuronosyltransferase (UGT1A6) using HepaRG (AID 2283539). Put shortly:
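Endpoint is UGT1A6 transcript induction or loss in a human liver cell line, quantified by TaqMan qRT-PCR 48 h after dosing. Concentrations ran from 100 uM downward in half-log steps in 0.5% DMSO; activity was fitted in both directions versus vehicle.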

Read-out in test [19]: X-box binding protein 1 (XBP1), XBP1 (gene 7494)
The test is described as follows: LTEA_HepaRG_XBP1: Life Technologies and Expression Analysis (LTEA) Assay for X-box binding protein 1 (XBP1) using HepaRG (AID 2283540). The gist of the method: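 Human HepaRG monolayers receive test chemical for 48 h across an eight-point half-log series starting at 100 uM. XBP1 mRNA gain or loss is scored against DMSO by qRT-PCR.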

Sequence of Nuclear factor erythroid 2-related factor 2 (Homo sapiens) (Q16236 whole entry, looked up): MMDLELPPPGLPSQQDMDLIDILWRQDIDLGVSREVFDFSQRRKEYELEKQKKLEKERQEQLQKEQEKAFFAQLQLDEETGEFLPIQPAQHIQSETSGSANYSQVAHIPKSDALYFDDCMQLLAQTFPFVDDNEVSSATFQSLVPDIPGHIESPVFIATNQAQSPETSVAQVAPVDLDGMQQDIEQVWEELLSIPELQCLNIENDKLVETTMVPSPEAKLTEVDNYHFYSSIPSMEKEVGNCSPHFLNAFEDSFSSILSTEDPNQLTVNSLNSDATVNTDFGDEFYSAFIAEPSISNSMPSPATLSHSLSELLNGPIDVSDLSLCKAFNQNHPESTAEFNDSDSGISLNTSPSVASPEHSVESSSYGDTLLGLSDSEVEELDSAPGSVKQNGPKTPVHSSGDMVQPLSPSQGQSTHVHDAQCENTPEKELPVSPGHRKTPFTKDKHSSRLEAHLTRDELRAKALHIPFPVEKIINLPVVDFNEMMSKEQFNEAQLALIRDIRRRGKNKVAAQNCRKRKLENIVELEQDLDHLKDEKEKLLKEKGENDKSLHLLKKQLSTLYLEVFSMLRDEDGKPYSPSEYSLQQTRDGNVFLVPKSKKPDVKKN
Sequence of Nuclear factor NF-kappa-B p105 subunit (Homo sapiens) (P19838 whole entry, looked up): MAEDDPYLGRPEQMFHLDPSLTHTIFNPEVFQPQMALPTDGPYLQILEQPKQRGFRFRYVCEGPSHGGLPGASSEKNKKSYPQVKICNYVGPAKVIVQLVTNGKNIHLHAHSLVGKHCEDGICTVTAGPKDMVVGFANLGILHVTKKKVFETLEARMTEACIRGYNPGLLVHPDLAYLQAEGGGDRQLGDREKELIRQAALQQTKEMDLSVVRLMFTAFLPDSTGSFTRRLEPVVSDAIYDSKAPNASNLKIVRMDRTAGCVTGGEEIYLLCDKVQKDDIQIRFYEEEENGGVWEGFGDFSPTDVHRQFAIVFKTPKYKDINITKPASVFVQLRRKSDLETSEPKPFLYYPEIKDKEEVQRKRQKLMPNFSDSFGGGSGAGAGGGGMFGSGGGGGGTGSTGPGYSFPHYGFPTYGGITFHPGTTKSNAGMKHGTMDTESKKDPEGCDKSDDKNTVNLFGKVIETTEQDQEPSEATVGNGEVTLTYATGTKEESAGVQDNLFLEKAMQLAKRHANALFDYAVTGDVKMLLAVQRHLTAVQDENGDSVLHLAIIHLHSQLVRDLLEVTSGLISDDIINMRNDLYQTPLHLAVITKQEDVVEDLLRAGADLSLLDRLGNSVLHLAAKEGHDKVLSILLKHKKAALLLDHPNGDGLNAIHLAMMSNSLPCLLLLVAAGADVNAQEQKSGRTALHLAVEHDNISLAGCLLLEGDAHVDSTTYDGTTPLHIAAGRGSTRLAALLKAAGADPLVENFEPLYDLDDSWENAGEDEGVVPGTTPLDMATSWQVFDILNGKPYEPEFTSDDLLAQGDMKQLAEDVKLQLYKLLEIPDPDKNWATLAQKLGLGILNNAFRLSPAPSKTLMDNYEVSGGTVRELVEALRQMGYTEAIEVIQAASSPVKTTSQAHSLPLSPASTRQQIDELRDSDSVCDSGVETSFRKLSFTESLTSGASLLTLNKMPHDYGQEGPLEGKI
Sequence of Signal transducer and activator of transcription 3 (Homo sapiens) (P40763 whole entry, looked up): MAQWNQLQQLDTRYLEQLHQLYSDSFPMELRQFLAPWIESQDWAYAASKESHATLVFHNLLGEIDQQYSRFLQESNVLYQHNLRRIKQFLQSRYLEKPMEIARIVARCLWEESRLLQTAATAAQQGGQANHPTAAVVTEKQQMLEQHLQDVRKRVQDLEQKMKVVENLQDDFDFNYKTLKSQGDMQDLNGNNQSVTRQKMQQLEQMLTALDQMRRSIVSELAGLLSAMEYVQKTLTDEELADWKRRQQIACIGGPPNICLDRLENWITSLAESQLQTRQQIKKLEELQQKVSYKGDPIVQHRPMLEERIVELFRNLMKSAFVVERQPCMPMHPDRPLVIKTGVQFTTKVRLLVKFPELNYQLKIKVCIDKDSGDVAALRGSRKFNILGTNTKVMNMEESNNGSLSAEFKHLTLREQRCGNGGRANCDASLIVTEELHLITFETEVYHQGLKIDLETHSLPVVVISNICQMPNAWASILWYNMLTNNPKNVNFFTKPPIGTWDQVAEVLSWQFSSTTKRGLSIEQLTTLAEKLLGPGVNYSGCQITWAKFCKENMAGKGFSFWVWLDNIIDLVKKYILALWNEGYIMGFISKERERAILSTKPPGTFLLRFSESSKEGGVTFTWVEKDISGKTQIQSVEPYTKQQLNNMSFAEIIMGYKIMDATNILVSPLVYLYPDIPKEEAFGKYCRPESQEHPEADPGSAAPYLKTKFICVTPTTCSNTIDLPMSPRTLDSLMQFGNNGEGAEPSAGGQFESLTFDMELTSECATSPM

Consider `COCC(C)O` (stereo not given), for which the outcome in test [1], in [2], in test [3], in test [4], in [5] and in [6] was inactive. Also, the outcome in test [7], in test [8], in test [9], in [10], in test [11] and in [12] was inactive. Besides, the result in test [13], in test [14], in test [15], in [16], in [17] and in [18] was inactive. The result in [19] was inactive.
What is called AC50 is the midpoint of the concentration-response curve, whichever way the signal moves. `CN1CCN(c2ccccc2/C=C2\SCCN(c3ccc(Cl)c(Cl)c3)C2=O)CC1`: the compound was classed as inactive in [1], in [3], in test [5], in test [8], in [9] and in test [10]. Moreover, the result in test [14], in test [16], in [18] and in [19] was inactive. The half-maximal activity concentration (AC50) in test [4] was 93.8 µM (active); in test [6] it was 81.3 µM (active); in test [7], 79.5 µM (active); in test [11], 93.2 µM (active); in test [12] it was 96.2 µM (active); in test [13], 93.4 µM (active). Also, the half-maximal activity concentration (AC50) was 95.5 µM (active) in test [15] and 50 µM (active) in [17].
Take `CC(=O)CC(C)(C)O`: the call in test [1], in test [2], in [3], in [4], in [5] and in [6] was inactive. Besides, the outcome in test [7], in [8], in test [9], in [10], in [11] and in [13] was inactive. Besides, the compound was classed as inactive in test [14], in [15], in test [16], in [17], in test [18] and in test [19].
